LASV entry inh = inhibitors of Lassa virus binding or cell entry | AID 540256 | Potency, µM (highest dose often 37.9 µM), without a hit: at the top dose activity change, negative = inhibition, actives largely listed as inhibitors | hit rate 1.2% among 300,000 | Lassa virus pseudotype entry inhibition, cell reporter; calls by dose curve; tested in HEK293 cells; also: potency is read from the fitted curve at half-maximal effect; nearly all actives have a fitted effect of over 50% in size
HCMV antiviral = blocks human cytomegalovirus replication. hit rate 4.5% among 410,000. HFF cells, HCMV-luciferase reporter, 72 h; active compounds read low. activity change, negative = inhibition, % at 57.5 µM. AID 1259415; in the data active = activity change below about -60%; inconclusive = no clear call, values can overlap the other calls; inactive = above about -39%
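After 16 h attachment at 37C, HFF cells received test compound and HCMV-luciferase (1 PFU/cell); reporter luminescence read 72 h later, data normalized against buffer-only and known inhibitor Salinomycin.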
HCV inhibitor = blocks hepatitis C virus. Huh7.5.1 HCVcc-Cre infection, luciferase reporter, 44 h. Potency, µM (top dose mostly 41.8 µM), inactives show top-dose activity change, negative = inhibition, usual class: inhibitors. hit rate 3.4% among 340,000; also: potency is read from the fitted curve at half-maximal effect
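Seed cells (1,000/well) for 4 h; treat with compound and infect with HCVcc-Cre, moi about 0.5. Incubate 44 h, then detect luciferase activity.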
FBPA Giardia inh = inhibitors of Giardia lamblia fructose-1,6-bisphosphate aldolase. purified Giardia FBPA. hit rate 0.71% among 290,000. Potency, µM (top dose mostly 59.6 µM), without a hit: at the top dose activity, negative = inhibition, most hits filed as inhibitors. A8B2U2. AID 2451; also: potency is read from the fitted curve at half-maximal effect; nearly all actives have a fitted effect of over 55% in size
Target sequence (A8B2U2 whole entry, looked up): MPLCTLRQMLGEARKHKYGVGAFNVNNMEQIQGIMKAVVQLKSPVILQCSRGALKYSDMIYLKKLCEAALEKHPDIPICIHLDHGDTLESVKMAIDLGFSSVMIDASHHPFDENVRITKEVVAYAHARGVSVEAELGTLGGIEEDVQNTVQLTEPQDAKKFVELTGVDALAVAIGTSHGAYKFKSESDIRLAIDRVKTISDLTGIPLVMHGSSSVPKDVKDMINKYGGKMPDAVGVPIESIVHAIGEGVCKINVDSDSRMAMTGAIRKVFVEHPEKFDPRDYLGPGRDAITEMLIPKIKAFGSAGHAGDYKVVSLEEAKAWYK
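Giardia FBPA (40 nM reagent) was preincubated 10 min at RT with compound (up to 57.5 uM final), then substrate plus GAPDH/TPI/NAD/arsenate coupling system with diaphorase/resazurin was added; resorufin fluorescence (525/598 nm) was read after 20 min.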
MARV entry inh = Marburg virus entry inhibition; hit rate 1.8% among 300,000; Potency, µM (highest dose often 37.8 µM), for the others: top-dose activity change, negative = inhibition, usual class: inhibitors; Marburg virus pseudotyped entry inhibition, cell reporter; calls by dose curve; tested in HEK293 cells; also: potency is read from the fitted curve at half-maximal effect
FMDV antiviral = foot and mouth disease virus antiviral activity; FMDV antiviral cell-based qHTS; AID 1159524; hit rate 1.2% among 410,000; Potency, µM (top dose mostly 57.9 µM), inactives show at the top dose activity change, negative = inhibition, hits mostly inhibitors; calls by dose curve; tested in HEK293T cells; also: read-out not given here; potency is read from the fitted curve at half-maximal effect; nearly all actives have a fitted effect of over 45% in size
Starred values were filed as active, the others as inactive; ? = inconclusive; . = not tested or not shown; [ ] = remark or other dose. Only some compounds are listed: those with a hit (about 8.3% of all), similar ones and a draw of the others. Unless noted, calls follow the shape of the dose curve; as a rule, active = well fitted curve in the direction sought with a large enough effect; inconclusive = small, poorly fitted or top-dose-only effect, or another doubt; inactive = no such curve, though single readings can be large; an effect the other way counts as inactive or inconclusive. % is scaled to controls: 0 for no effect and ±100 for the full control effect.

SMILES	LASV entry inh	HCMV antiviral	HCV inhibitor	FBPA Giardia inh	MARV entry inh	FMDV antiviral
CC(=O)Nc1ccc(SCCN2CCN(CC(C)C)CCC2=O)cc1	.	.	.	1%	.	.
Cc1nc2c(o1)C(=O)c1ccccc1C2=Nc1ccccc1	11µM*	-100*	2.8µM*	.	?	18µM*
Cn1ncc(Cl)c1C(=O)N1CCN(C23CC4CC(CC(C4)C2)C3)CC1	?	-77*	23%	.	9%	-23%
COc1ccc(OC)c(S(=O)(=O)N(C)CC(=O)N2CCN(c3ccc(F)cc3)CC2)c1	-16%	48	13%	?	-10%	.
Cc1ccc(-c2noc(CCC(=O)Nc3cc(C)ccn3)n2)cc1	0%	-71*	22%	4%	-10%[46.1 µM]	-14%
O=C(c1ccco1)N1CCN(c2cc(N3CCOCC3)c(F)cc2[N+](=O)[O-])CC1	?	-103*	-13%	0%	-14%[46.1 µM]	-13%
CC(=O)N1CCc2cc(Br)cc(S(=O)(=O)N3CCN(c4cccc(C)c4)C(C)C3)c21 (centres undefined)	0%[46.1 µM]	-4	.	.	-2%[46.1 µM]	-17%
CC(=O)N1CCC2(CCN(Cc3ccc(C#N)cc3)CC2)CC1	.	.	.	-1%	.	-29%
COc1ccc(C(=O)NCC(c2ccc(N(C)C)cc2)N2CCOCC2)cc1 (centres undefined)	3%[46.1 µM]	-77*	.	.	.	4%
CCNc1ncc2nc(-c3ccccc3)c(=O)n(C[C@H]3CCCO3)c2n1	.	.	.	0%	.	-15%
Cc1ccc(CN2C(=O)c3ccccc3NC2c2cc(Br)ccc2O)cc1 (centres undefined)	?	-79*	-16%	2%	?	-9%
O=C(NCc1ccc(Cl)cc1)N1CCN(S(=O)(=O)c2ccccc2)CC1	?	-67*	-3%	14%	-16%[46.1 µM]	-6%
Cc1cccc(NC(=O)C2CCN(S(=O)(=O)c3c(C)nn(C)c3C)CC2)n1	.	?	25µM*	5%	-2%	?
O=C(Nc1cc(F)ccc1F)N1C[C@H]2[C@@H](c3ccccc31)[C@H](CO)N2C(=O)c1ccccc1	.	42	.	.	.	.
Cn1nccc1C(=O)N1CCN(C23CC4CC(CC(C4)C2)C3)CC1	-4%[46.1 µM]	13	7%	.	1%[46.1 µM]	-10%
CCN1CCN(Cc2ccc(NC(=O)c3cc(NC(=O)c4ccno4)cc(OC)c3)cc2C(F)(F)F)CC1	.	-34	?	-4%	.	-13%
CC(C)C[C@@H](CC(=O)N[C@H](CC(=O)N[C@@H]1CCNC[C@H]1C(=O)N[C@H](CC(=O)N[C@@H](CCC(=O)O)CC(=O)O)Cc1ccccc1)C(C)C)NC(=O)[C@@H]1CCCC[C@H]1N	.	.	.	3%	.	.
Cc1cc(-c2ccnc(-n3ncc(C(=O)N(C)CC(O)c4ccccc4)c3C)n2)c(C)s1 (centres undefined)	.	.	.	.	.	36%
Cc1ccc(N(C(=O)c2csnn2)C(C(=O)NC2CCCCC2)c2ccco2)cc1 (centres undefined)	?	-62*	-9%	8%	?	-3%
Cc1ccc(OCC(=O)Nc2ccc(O)c(-c3nc4ccccc4o3)c2)cc1	?	-76*	6%	8%	-3%	?
Cc1ccc2[nH]cc(C(c3ccccc3)c3ccc(C)s3)c2c1 (centres undefined)	?	-100*	.	.	?	?
Cc1cc(C(=O)CSc2nncs2)c(C)n1Cc1ccco1	4.5µM*	22	?	-16%	6.3µM*	-22%
CSc1nc(Sc2ccccc2)c2ccccc2n1	-1%	-20	4.5µM*	15%	?	-11%
CCCCC(=O)Nc1cc(C)c(O)c(-c2nc3ncccc3o2)c1	8%[46.1 µM]	-17	.	.	4%[46.1 µM]	-11%
O=C(/C=C/c1ccc(O)c(O)c1)OC(Cc1ccc(O)c(O)c1)C(=O)O (centres undefined)	.	-29	10µM*	?	.	-22%
SMILES	LASV entry inh	HCMV antiviral	HCV inhibitor	FBPA Giardia inh	MARV entry inh	FMDV antiviral
CC1CCN(S(=O)(=O)c2ccc3c(c2)N(CC(=O)N2CCN(c4ccccc4)CC2)C(=O)CO3)CC1	21%[46.1 µM]	-15	.	.	?	-17%
Cc1ccc(N(C)/N=C/c2ccc(Cl)cc2Cl)nn1	.	-68*	1%	6%	.	49%
N#CC1C(=O)N=C(SCC(=O)c2ccc(Br)cc2)N=C1c1cccs1 (centres undefined)	.	.	.	.	-3%[46.1 µM]	.
CC1CCCN(CC(O)COCC2COc3ccccc3O2)C1 (centres undefined)	-5%	34	-11%	-6%	33%	-15%
Cc1cc(-n2c(SCC(=O)NCCC3=CCCCC3)nc3n[nH]c(C)c3c2=N)ccc1Cl	.	-21	?	13%	.	2%
COc1ccc2c(c1)C(c1ccccc1C)CC(=O)O2 (centres undefined)	.	.	.	-12%[89.2 µM]	.	.
CCc1nnc(NC(=O)c2nc(S(=O)(=O)Cc3ccc(C)cc3)ncc2Cl)s1	?	-101*	?	.	?	28µM*
CCN(Cc1ccccc1)S(=O)(=O)c1ccc(C(=O)N(CCCN(C)C)c2nc3ccc(F)cc3s2)cc1	?	-80*	?	.	?	12%
O=S(=O)(/C=C/c1ccccc1)N1CCC(n2c(C3CCCO3)nc3cccnc32)CC1 (centres undefined)	.	.	.	.	.	7%
Cc1[nH]nc2nc(SCC(=O)NCCC3=CCCCC3)n(-c3ccc(Br)cc3)c(=N)c12	.	-78*	?	7%	.	-20%
COc1nnc(-c2ccc(N3CCCCC3)c(NC(=O)C3CCCCC3)c2)c2ccccc12	17%	-101*	-9%	2%	2%	?
COc1ccccc1N1CCN(C(=O)c2cnn(-c3cccc(Cl)c3)c2C2CCN(C(=O)OC(C)(C)C)CC2)CC1	?	-17	.	.	.	?
Cc1cccc(NC(=O)C2CCN(S(=O)(=O)c3c(C)c(C)cc(C)c3C)CC2)n1	?	-39	?	.	?	?
CN(CCc1ccccc1)C(=O)c1ccc(NC(=O)Cc2cccc(NC(=O)C3CCN(C(=O)CCc4ccccc4)CC3)c2)cc1	.	-26	-10%	.	.	-30%
O=C(c1cccc(Cl)c1)N1CCC(c2nc3c(nnn3Cc3ccc(F)cc3F)c(=O)[nH]2)CC1	-23%[46.1 µM]	-12	.	.	-3%[46.1 µM]	-23%
O=S(=O)(NCC(c1cccs1)S(=O)(=O)c1ccccc1)c1ccc(F)cc1 (centres undefined)	-10%[46.1 µM]	-2	.	.	.	35%
CC(C)(O)C1C2OC(=O)C1[C@]1(O)CC3O[C@@]34C(=O)OC2[C@@]14C (some centres undefined)	.	.	.	2%	.	-1%
CCOc1ccc(CC(=O)NC2CC(=O)N(c3cccc(F)c3)C2)cc1 (centres undefined)	18%[46.1 µM]	-9	.	.	.	-5%
COc1cc2oc(=O)c(CC(=O)NCCc3ccccc3)c(C)c2cc1Cl	14%[46.1 µM]	-6	.	.	5%[46.1 µM]	-9%
Cc1ccc(OCC(=O)Nc2cccc(-c3nc4ccccc4o3)c2C)cc1C	-11%[46.1 µM]	-60*	.	.	5%[46.1 µM]	-16%
O=C(NCC1COc2ccccc2O1)c1cccc(S(=O)(=O)N2CCN(c3ccccc3)CC2)c1 (centres undefined)	-20%	-76*	?	.	?	-22%
CC(=O)c1sc(NC(=O)C2(F)C(F)(F)C(F)(F)C(F)(F)C(F)(F)C2(F)F)nc1C	1.6µM*	-98*	10µM*	-8%	2.6µM*	.
COCCCn1c(=N)c(C(=O)NC2CCCC2)cc2c(=O)n3cccc(C)c3nc21	?	2	.	.	20%[46.1 µM]	54%
CS(=O)(=O)N1Cc2cnnn2-c2ccccc2C1C#N (centres undefined)	.	15	20%[8.37 µM]	.	.	-2%

Assay outcomes: PubChem, National Center for Advancing Translational Sciences (NCATS)
